# Test system: not listed separately
# Experiment: JC-1 mitochondrial potential readout, lung cancer cells – cell-based, A549, JC-1 fluorescence, basal, 24 h, 100 nL, profiling panel (AID 1138);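 also: A549 lung adenocarcinoma cells under basal conditions with no added stimulus; test concentration not given here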
# Conditions: higher = more signal
row,Structure (SMILES),z-score
1,CC(C)(C)N1C(=O)[C@H]2[C@H]3[C@H](O)[C@H](O)CC(=NOCc4ccccc4)[C@@H]3CC[C@H]2C1=O,0.0533
2,O=C1[C@H]2[C@H]3[C@H](O)[C@H](O)CC(=NOC[C@@H](O)COCc4ccco4)[C@H]3CC[C@H]2C(=O)N1c1cccc(Oc2ccccc2)c1,0.89
3,CC(C)=CCCC(C)=CCON=C1C[C@@H](O)[C@@H](O)[C@@H]2[C@@H]3C(=O)N(C[C@@H]4CCCO4)C(=O)[C@@H]3CC[C@@H]12,-0.26
4,Cc1ccc(S(=O)(=O)N[C@@H]2COC(=O)[C@H](C)COC(=O)CC=C[C@H]2C)cc1,0.26
5,CCc1cc2c(nc1CC)CCN(CCC(C)=NO[C@@H](C)c1cc(-c3c(C)cc(C)cc3C)no1)C2,1.69
6,CC(=O)OC[C@H]1O[C@@H](ON=C(C)CCN2CCc3nc(-c4ccccc4)c(-c4ccccc4)cc3C2)[C@H](OC(C)=O)[C@@H](OC(C)=O)[C@@H]1OC(C)=O,1.13
7,Cc1ccc(S[C@]2(C(=O)NCC(F)(F)F)CC(=O)N(Cc3ccccc3Cl)[C@@H]2c2ccc(CO)cc2I)cc1,1.14
8,CO[C@@H]1COC(=O)CC=C[C@@H](C)COC(=O)[C@H](COCc2ccccc2)NC(=O)CC=C[C@H]1C,-0.378
9,O[C@@H](Cc1ccccc1)[C@H]1C2C=CCCC(c3ccccc3)=C2CN1Cc1cccc(Cl)c1 (stereo partly drawn),2.09
10,CC(=O)OC[C@H]1O[C@H](CCON=C[C@@H](C)[C@H](OCc2ccccc2)C(C)C)C=C[C@@H]1OC(C)=O,-0.808
11,CC1(C)OCC(C(O)C2=CCCCC2=O)CO1 (stereo not drawn),-0.867
12,CO[C@@H]1COC(=O)CC=C[C@@H](C)[C@@H]2C=C[C@H](O)[C@@H](COC(=O)[C@H](C)NC(=O)CC=C[C@H]1C)O2,-1.23
13,CCCCCN1CC=CC23O[C@@H]4C=CCOC(=O)[C@@H]4[C@H]2C(=O)N(CCCCCCO)[C@@H]3C1=O (stereo partly drawn),0.421
14,COCCCNC(=O)[C@@]1(C)c2ccccc2C(=O)N(Cc2ccc(OC(F)(F)F)cc2)[C@H]1c1ccc(CO)cc1,0.332
15,CC(C)[C@@H](OCc1ccccc1)[C@H](C)C=NO[C@H](C)c1cn([C@H](CO)Cc2ccccc2)nn1,0.506
16,c1ccc(C2NCCc3c2[nH]c2ccccc32)cc1 (stereo not drawn),-0.104
17,O=C1NC(=O)C2C1C=CC(C(O)Cc1ccccc1)N2Nc1ccccn1 (stereo not drawn),1.78
18,CCOC(=O)[C@H](Cc1ccccc1)NC(=O)CCC1CC(OC(=O)NCCc2ccc(F)cc2)CC2(CCCC(COC(=O)NCC(c3ccccc3)c3ccccc3)O2)O1 (stereo partly drawn),0.597
19,COCCOC(=O)N1C(=O)[C@@]2(c3cc(C#Cc4ccc(OC)cc4)ccc31)[C@H](C(=O)N1CCN(c3ncccn3)CC1)[C@H]1C(=O)O[C@H](c3ccccc3)[C@H](c3ccccc3)N1[C@@H]2c1ccc(OCCO)cc1,-1.15
20,CC(=O)OC[C@H]1O[C@@H](ON=C[C@@H](C)[C@H](OCc2ccccc2)C(C)C)[C@H](OC(C)=O)[C@@H](OC(C)=O)[C@@H]1OC(C)=O,1.32
21,COC(=O)CC=C[C@@H](C)[C@@H](C=NO[C@H](C)c1cn([C@@H]2COC[C@H]2O)nn1)OC,0.014
22,CC(CCN1CCc2nc(-c3ccccc3)c(-c3ccccc3)cc2C1)=NOC(C)CN1CCCCc2nc(C)c(C)cc21 (stereo not drawn),1.52
23,CC(=O)OC[C@H]1O[C@H](C#CCCCc2ccccc2)C=C[C@@H]1OC(C)=O,-0.264
24,CCOc1ccc(N2C(=O)/C(=C/C=C/c3ccccc3OC)S(=O)(=O)C2c2cccc([N+](=O)[O-])c2)cc1 (stereo not drawn),2.31
25,COC(=O)[C@@H]1N=C(c2ccc(OCCCO)cc2)O[C@@H]1c1ccccc1N=[N+]=[N-],0.484
26,CCN1C(=O)[C@H]2[C@H]3[C@H](O)[C@H](O)CC(=NOC(C)CN4CCCCc5nc(C)c(C)cc54)[C@@H]3CC[C@H]2C1=O (stereo partly drawn),0.0743
27,CC(C)(C)OC(=O)CC[C@]1(C(N)=O)COC(c2ccc(OCCCO)cc2)=N1,-0.437

# Test system: Lefty1
# Experiment: Lefty1 protein binding to printed compounds – biochemical, small-molecule microarray, 635/667 nm fluorescence, primary screen (AID 1139)
# Conditions: fluorescence 635/667, higher = more signal
row,Structure (SMILES),composite z-score
1,NCCCCCNC(=O)[C@@H]1C[C@@H]2C(=O)N3CCC[C@H]3C(=O)N2[C@@H]1c1cccc(OCCO)c1,0.437
2,C=CC[C@]1(C(=O)NCc2ccccc2)N=C(c2ccc(OCCCO)cc2)O[C@H]1c1ccccc1,-0.0085
3,COCCOC(=O)N1C(=O)[C@@]2(c3cc(C#CCNC(N)=O)ccc31)[C@H](c1ccc(O)cc1)N1[C@H](c3ccccc3)[C@H](c3ccccc3)OC(=O)[C@H]1[C@@H]2C(=O)N1CCCCCCC1,1.05
4,O=C1[C@H]2[C@H]3[C@H](O)[C@H](O)CC(=NO[C@@H]4O[C@H](CO)[C@@H](O)[C@H](O)[C@H]4O)[C@@H]3CC[C@H]2C(=O)N1Cc1ccc2c(c1)OCO2,0.716
5,O=C1[C@H]2[C@H]3[C@H](O)[C@H](O)CC(=NOCc4ccccc4)[C@@H]3CC[C@H]2C(=O)N1C1CCCCC1,0.348
6,O=C1[C@H]2[C@H]3[C@H](O)[C@H](O)CC(=NO[C@@H]4O[C@H](CO)[C@@H](O)[C@H](O)[C@H]4O)[C@H]3CC[C@H]2C(=O)N1Cc1ccc2c(c1)OCO2,0.515
7,O=C(NN=C1C[C@@H](O)[C@@H](O)[C@@H]2[C@@H]3C(=O)N(c4cccc(Oc5ccccc5)c4)C(=O)[C@@H]3CC[C@H]12)OCc1ccccc1,0.168
8,CC(C)CON=C1C[C@@H](O)[C@@H](O)[C@@H]2[C@@H]3C(=O)N([C@@H](C)c4ccccc4)C(=O)[C@@H]3CC[C@H]12,1.4
9,CC(=O)O[C@H]1C2=C(C(=O)[C@@H]3O[C@@H]31)[C@H]1C(C)O[C@@H]2[C@@]23C(=O)[C@@H]4O[C@@H]4[C@@H](O)C2=CO[C@H](C)[C@@H]13 (stereo partly drawn),0.0364
10,CC(C)(C)N1C(=O)[C@H]2[C@H]3[C@H](O)[C@H](O)CC(=NOCc4ccccc4)[C@@H]3CC[C@H]2C1=O,0.744
11,O=C1[C@H]2[C@H]3[C@H](O)[C@H](O)CC(=NOC[C@@H](O)COCc4ccco4)[C@H]3CC[C@H]2C(=O)N1c1cccc(Oc2ccccc2)c1,-0.021
12,CC(C)=CCCC(C)=CCON=C1C[C@@H](O)[C@@H](O)[C@@H]2[C@@H]3C(=O)N(C[C@@H]4CCCO4)C(=O)[C@@H]3CC[C@@H]12,1.26
13,Cc1ccc(S(=O)(=O)N[C@@H]2COC(=O)[C@H](C)COC(=O)CC=C[C@H]2C)cc1,1.38
14,CCc1cc2c(nc1CC)CCN(CCC(C)=NO[C@@H](C)c1cc(-c3c(C)cc(C)cc3C)no1)C2,0.388
15,CC(=O)OC[C@H]1O[C@@H](ON=C(C)CCN2CCc3nc(-c4ccccc4)c(-c4ccccc4)cc3C2)[C@H](OC(C)=O)[C@@H](OC(C)=O)[C@@H]1OC(C)=O,0.699
16,Cc1ccc(S[C@]2(C(=O)NCC(F)(F)F)CC(=O)N(Cc3ccccc3Cl)[C@@H]2c2ccc(CO)cc2I)cc1,-0.558
17,CO[C@@H]1COC(=O)CC=C[C@@H](C)COC(=O)[C@H](COCc2ccccc2)NC(=O)CC=C[C@H]1C,1.57
18,O[C@@H](Cc1ccccc1)[C@H]1C2C=CCCC(c3ccccc3)=C2CN1Cc1cccc(Cl)c1 (stereo partly drawn),0.625

row,Structure (SMILES),composite z-score
1,CC(=O)OC[C@H]1O[C@H](CCON=C[C@@H](C)[C@H](OCc2ccccc2)C(C)C)C=C[C@@H]1OC(C)=O,0.325
2,CC1(C)OCC(C(O)C2=CCCCC2=O)CO1 (stereo not drawn),1.33
3,CO[C@@H]1COC(=O)CC=C[C@@H](C)[C@@H]2C=C[C@H](O)[C@@H](COC(=O)[C@H](C)NC(=O)CC=C[C@H]1C)O2,1.53
4,CCCCCN1CC=CC23O[C@@H]4C=CCOC(=O)[C@@H]4[C@H]2C(=O)N(CCCCCCO)[C@@H]3C1=O (stereo partly drawn),-1.05
5,COCCCNC(=O)[C@@]1(C)c2ccccc2C(=O)N(Cc2ccc(OC(F)(F)F)cc2)[C@H]1c1ccc(CO)cc1,-1.02
6,CC(C)[C@@H](OCc1ccccc1)[C@H](C)C=NO[C@H](C)c1cn([C@H](CO)Cc2ccccc2)nn1,0.913
7,c1ccc(C2NCCc3c2[nH]c2ccccc32)cc1 (stereo not drawn),0.588
8,O=C1NC(=O)C2C1C=CC(C(O)Cc1ccccc1)N2Nc1ccccn1 (stereo not drawn),-0.174
9,CCOC(=O)[C@H](Cc1ccccc1)NC(=O)CCC1CC(OC(=O)NCCc2ccc(F)cc2)CC2(CCCC(COC(=O)NCC(c3ccccc3)c3ccccc3)O2)O1 (stereo partly drawn),0.68
10,COCCOC(=O)N1C(=O)[C@@]2(c3cc(C#Cc4ccc(OC)cc4)ccc31)[C@H](C(=O)N1CCN(c3ncccn3)CC1)[C@H]1C(=O)O[C@H](c3ccccc3)[C@H](c3ccccc3)N1[C@@H]2c1ccc(OCCO)cc1,0.786
11,CC(=O)OC[C@H]1O[C@@H](ON=C[C@@H](C)[C@H](OCc2ccccc2)C(C)C)[C@H](OC(C)=O)[C@@H](OC(C)=O)[C@@H]1OC(C)=O,-0.207
12,COC(=O)CC=C[C@@H](C)[C@@H](C=NO[C@H](C)c1cn([C@@H]2COC[C@H]2O)nn1)OC,0.645
13,CC(CCN1CCc2nc(-c3ccccc3)c(-c3ccccc3)cc2C1)=NOC(C)CN1CCCCc2nc(C)c(C)cc21 (stereo not drawn),0.593
14,CC(=O)OC[C@H]1O[C@H](C#CCCCc2ccccc2)C=C[C@@H]1OC(C)=O,0.696
15,CCOc1ccc(N2C(=O)/C(=C/C=C/c3ccccc3OC)S(=O)(=O)C2c2cccc([N+](=O)[O-])c2)cc1 (stereo not drawn),0.23
16,COC(=O)[C@@H]1N=C(c2ccc(OCCCO)cc2)O[C@@H]1c1ccccc1N=[N+]=[N-],-0.394
17,CCN1C(=O)[C@H]2[C@H]3[C@H](O)[C@H](O)CC(=NOC(C)CN4CCCCc5nc(C)c(C)cc54)[C@@H]3CC[C@H]2C1=O (stereo partly drawn),0.672
18,CC(C)(C)OC(=O)CC[C@]1(C(N)=O)COC(c2ccc(OCCCO)cc2)=N1,-1.08
